Legend:
[1] = target: T1, Ephrin type-B receptor 2 (Homo sapiens) (UniProt P29323); conditions: at 1 µM
T1 sequence (whole entry): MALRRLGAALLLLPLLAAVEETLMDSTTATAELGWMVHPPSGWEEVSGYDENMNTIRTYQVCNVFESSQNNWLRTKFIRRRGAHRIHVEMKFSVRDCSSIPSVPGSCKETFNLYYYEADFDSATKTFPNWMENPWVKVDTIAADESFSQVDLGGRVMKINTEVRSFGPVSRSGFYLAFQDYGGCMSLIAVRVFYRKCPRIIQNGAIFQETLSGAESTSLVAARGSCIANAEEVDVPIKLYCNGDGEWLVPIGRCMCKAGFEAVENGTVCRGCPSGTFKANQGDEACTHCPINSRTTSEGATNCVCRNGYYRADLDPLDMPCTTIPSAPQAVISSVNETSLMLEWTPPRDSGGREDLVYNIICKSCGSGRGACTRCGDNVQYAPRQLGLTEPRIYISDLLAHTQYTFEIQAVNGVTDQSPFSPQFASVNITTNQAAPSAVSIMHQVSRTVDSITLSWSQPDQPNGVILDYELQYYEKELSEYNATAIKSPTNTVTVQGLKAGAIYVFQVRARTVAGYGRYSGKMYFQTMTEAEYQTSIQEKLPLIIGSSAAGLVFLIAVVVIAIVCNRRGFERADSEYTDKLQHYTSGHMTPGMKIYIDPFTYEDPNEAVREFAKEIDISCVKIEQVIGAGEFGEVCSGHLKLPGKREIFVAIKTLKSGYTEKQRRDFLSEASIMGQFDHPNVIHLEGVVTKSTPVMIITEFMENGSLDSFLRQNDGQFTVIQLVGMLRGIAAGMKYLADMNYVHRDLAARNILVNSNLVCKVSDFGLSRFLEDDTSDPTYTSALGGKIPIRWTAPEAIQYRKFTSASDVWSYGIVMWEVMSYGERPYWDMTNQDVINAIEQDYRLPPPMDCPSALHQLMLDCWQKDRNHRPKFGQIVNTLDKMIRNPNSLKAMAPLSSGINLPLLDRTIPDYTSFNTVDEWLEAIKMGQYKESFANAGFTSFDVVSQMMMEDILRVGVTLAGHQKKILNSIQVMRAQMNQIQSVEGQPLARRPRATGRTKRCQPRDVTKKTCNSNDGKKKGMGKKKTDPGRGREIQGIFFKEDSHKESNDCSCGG

[2] = target: T2, Ephrin type-B receptor 3 (Homo sapiens) (UniProt P54753); conditions: at 0.1 µM
T2 sequence (whole entry): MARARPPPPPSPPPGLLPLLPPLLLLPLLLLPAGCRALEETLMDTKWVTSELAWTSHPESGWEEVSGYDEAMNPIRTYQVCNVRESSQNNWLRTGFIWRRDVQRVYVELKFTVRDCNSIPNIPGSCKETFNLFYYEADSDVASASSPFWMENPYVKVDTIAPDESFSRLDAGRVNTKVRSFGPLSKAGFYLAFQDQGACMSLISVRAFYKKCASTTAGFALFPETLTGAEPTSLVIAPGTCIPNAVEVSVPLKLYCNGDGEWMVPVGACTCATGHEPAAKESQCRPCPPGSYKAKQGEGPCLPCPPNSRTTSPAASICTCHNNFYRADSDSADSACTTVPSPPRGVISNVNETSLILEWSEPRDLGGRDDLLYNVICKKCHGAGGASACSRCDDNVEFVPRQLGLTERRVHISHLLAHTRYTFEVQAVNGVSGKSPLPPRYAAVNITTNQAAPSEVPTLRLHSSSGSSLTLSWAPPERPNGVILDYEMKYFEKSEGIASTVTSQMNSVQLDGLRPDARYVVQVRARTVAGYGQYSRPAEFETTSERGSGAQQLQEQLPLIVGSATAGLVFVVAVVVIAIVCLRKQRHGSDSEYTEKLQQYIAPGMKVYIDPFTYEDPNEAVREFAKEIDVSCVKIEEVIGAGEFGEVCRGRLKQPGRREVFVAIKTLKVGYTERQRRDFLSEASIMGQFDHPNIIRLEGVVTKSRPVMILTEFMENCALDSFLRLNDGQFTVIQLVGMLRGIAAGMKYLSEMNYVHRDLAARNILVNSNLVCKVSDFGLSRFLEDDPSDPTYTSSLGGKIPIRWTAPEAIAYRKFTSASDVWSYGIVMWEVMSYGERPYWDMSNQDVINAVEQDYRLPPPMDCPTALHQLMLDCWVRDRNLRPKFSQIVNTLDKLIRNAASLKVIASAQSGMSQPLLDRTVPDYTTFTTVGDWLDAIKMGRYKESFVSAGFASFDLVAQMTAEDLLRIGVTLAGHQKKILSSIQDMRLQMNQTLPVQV

[3] = target: T2, Ephrin type-B receptor 3 (Homo sapiens); conditions: at 1 µM
[4] = target: T3, Ephrin type-B receptor 4 (Homo sapiens) (UniProt P54760); conditions: at 0.1 µM
T3 sequence (whole entry): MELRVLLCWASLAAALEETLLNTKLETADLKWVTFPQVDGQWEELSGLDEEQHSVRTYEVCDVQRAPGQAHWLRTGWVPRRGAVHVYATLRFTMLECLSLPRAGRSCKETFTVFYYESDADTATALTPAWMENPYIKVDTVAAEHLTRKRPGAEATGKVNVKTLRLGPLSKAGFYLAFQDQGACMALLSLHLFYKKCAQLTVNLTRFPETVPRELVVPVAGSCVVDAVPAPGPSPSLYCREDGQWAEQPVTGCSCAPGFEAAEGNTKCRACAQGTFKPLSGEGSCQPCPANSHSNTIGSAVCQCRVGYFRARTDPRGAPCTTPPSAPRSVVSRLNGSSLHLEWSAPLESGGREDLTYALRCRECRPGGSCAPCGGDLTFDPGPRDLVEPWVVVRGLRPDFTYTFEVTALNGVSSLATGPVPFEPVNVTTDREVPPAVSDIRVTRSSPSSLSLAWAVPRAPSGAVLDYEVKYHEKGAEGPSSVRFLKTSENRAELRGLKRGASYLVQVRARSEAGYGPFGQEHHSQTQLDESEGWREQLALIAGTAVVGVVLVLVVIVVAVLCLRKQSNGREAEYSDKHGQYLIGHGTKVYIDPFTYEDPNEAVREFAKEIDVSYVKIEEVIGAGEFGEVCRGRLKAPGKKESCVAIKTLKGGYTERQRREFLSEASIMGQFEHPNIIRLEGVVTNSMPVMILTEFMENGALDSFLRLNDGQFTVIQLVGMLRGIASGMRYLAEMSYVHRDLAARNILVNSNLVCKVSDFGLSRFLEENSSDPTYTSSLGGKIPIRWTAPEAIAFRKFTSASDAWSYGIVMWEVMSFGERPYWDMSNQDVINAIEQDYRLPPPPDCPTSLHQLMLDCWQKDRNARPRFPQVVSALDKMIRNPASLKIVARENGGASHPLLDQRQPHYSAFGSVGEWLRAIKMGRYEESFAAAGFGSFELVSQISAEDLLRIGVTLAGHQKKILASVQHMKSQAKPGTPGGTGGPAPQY

[5] = target: T3, Ephrin type-B receptor 4 (Homo sapiens); conditions: at 1 µM
[6] = target: Receptor tyrosine-protein kinase erbB-2 (Homo sapiens) (UniProt P04626); conditions: at 0.1 µM
Chain of Receptor tyrosine-protein kinase erbB-2 (Homo sapiens) (P04626 whole entry): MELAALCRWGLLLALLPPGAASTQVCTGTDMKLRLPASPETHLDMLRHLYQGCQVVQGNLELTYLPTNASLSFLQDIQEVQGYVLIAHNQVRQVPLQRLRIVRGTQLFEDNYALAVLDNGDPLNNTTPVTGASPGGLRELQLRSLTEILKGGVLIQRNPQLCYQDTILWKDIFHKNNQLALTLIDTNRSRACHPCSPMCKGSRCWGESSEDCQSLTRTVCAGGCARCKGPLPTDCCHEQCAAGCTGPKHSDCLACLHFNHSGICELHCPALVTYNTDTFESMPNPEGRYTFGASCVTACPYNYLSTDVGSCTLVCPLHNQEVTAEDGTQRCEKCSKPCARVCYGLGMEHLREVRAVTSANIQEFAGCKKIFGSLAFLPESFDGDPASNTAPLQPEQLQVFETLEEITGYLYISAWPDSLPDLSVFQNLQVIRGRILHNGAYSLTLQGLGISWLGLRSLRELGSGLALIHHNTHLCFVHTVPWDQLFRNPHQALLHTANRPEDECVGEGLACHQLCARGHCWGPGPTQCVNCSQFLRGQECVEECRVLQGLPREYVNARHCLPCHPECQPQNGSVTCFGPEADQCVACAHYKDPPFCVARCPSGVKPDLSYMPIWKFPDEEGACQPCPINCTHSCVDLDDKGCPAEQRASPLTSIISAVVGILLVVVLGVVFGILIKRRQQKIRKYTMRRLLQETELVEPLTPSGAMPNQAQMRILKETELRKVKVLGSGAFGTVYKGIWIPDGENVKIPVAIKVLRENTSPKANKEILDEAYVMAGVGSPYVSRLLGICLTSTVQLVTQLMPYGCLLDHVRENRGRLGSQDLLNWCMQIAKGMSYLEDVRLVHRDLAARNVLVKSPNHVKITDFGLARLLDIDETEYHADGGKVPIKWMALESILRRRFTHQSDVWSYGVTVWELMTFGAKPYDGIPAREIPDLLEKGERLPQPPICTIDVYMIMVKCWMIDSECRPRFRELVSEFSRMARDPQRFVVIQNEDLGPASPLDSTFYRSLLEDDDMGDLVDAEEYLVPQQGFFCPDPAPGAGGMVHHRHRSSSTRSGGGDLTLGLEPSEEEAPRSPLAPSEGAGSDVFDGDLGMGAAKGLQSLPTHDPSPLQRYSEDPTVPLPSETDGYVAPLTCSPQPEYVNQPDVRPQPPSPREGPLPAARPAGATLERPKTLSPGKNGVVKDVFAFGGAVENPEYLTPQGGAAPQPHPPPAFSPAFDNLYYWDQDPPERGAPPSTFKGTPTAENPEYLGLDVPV

[7] = target: Receptor tyrosine-protein kinase erbB-2 (Homo sapiens) (UniProt P04626); conditions: at 1 µM
[8] = target: Receptor tyrosine-protein kinase erbB-4 (Homo sapiens) (UniProt Q15303); conditions: at 0.1 µM
Chain of Receptor tyrosine-protein kinase erbB-4 (Homo sapiens) (Q15303 whole entry): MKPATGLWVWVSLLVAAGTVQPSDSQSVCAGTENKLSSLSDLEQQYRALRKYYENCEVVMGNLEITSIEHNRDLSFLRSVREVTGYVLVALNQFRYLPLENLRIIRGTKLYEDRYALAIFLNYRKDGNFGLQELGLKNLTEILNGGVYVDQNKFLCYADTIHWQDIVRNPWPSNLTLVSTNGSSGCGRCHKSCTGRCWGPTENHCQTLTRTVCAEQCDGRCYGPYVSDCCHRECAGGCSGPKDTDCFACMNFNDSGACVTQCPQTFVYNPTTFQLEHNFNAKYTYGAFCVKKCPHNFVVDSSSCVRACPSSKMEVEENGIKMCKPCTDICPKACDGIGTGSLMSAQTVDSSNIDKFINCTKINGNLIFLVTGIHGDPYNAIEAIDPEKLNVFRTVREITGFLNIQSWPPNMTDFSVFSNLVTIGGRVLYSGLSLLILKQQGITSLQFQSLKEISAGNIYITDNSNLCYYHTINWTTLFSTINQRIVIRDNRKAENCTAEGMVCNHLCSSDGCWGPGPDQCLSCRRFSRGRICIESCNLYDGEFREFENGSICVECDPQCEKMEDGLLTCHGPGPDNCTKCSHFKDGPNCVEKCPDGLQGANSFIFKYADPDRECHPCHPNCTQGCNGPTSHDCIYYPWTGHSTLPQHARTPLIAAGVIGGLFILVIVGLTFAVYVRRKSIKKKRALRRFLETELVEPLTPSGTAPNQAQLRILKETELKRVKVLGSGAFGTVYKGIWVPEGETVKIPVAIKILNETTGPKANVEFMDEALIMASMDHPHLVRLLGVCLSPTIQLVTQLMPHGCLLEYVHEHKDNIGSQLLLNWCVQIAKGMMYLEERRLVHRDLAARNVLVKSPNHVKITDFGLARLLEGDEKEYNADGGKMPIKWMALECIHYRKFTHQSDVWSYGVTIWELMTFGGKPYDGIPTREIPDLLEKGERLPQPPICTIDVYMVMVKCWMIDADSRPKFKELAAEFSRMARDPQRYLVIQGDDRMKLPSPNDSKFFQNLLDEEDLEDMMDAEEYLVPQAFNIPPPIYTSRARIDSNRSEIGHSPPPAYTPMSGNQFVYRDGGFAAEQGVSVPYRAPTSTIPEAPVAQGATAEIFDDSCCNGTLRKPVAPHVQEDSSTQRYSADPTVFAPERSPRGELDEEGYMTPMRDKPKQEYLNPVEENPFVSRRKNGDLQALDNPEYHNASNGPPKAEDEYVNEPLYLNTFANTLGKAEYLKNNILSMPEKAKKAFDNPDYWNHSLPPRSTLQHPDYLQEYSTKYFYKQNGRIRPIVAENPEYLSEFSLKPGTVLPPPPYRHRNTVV

[9] = target: Receptor tyrosine-protein kinase erbB-4 (Homo sapiens) (UniProt Q15303); conditions: at 1 µM
[10] = target: Tyrosine-protein kinase Fer (Homo sapiens) (UniProt P16591); conditions: at 0.1 µM
Chain of Tyrosine-protein kinase Fer (Homo sapiens) (P16591 whole entry, looked up): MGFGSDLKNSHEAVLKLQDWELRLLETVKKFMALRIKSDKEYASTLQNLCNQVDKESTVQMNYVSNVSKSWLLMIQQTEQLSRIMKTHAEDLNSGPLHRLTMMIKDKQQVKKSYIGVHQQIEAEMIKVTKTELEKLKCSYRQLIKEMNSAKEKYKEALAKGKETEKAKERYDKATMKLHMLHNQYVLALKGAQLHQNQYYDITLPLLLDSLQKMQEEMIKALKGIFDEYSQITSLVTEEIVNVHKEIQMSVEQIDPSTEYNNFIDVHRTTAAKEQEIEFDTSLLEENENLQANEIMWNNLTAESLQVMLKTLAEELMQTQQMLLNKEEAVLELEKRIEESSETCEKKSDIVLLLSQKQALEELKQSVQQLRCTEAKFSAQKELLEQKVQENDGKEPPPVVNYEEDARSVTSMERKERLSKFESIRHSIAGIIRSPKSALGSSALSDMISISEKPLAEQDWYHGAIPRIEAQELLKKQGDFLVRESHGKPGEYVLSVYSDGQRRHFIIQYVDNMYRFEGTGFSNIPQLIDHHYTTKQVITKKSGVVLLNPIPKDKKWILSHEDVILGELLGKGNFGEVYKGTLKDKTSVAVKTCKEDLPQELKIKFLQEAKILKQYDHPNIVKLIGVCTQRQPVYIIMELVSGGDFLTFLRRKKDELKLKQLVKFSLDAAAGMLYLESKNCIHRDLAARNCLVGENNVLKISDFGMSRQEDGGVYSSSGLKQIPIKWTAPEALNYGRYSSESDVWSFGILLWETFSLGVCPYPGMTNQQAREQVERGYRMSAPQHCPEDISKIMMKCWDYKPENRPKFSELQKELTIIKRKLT

[11] = target: Tyrosine-protein kinase Fer (Homo sapiens) (UniProt P16591); conditions: at 1 µM
[12] = target: Tyrosine-protein kinase Fes/Fps (Homo sapiens) (UniProt P07332); conditions: at 0.1 µM
Chain of Tyrosine-protein kinase Fes/Fps (Homo sapiens) (P07332 whole entry): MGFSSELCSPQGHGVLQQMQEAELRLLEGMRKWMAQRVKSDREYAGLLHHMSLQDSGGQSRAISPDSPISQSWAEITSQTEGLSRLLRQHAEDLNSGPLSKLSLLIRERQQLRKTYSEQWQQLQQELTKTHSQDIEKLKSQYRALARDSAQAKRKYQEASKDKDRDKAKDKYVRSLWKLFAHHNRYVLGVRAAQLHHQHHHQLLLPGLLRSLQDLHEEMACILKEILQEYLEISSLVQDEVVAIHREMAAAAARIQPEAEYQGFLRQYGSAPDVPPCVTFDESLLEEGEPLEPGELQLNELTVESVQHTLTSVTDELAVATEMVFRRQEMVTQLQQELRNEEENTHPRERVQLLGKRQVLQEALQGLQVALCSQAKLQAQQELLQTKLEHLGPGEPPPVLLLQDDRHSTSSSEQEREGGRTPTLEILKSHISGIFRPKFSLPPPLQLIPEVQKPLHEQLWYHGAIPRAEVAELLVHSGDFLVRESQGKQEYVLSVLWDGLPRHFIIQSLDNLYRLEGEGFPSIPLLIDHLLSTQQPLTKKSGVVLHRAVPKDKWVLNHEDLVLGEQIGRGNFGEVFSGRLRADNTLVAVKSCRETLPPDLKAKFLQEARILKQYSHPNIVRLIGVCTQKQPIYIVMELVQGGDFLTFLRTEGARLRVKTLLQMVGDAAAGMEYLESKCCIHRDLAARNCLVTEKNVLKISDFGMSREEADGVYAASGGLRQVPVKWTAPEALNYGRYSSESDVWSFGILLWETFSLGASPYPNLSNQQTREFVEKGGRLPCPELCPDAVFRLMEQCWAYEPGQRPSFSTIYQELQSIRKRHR

[13] = target: Tyrosine-protein kinase Fes/Fps (Homo sapiens) (UniProt P07332); conditions: at 1 µM
[14] = target: Fibroblast growth factor receptor 1 (Homo sapiens) (UniProt P11362); conditions: at 0.1 µM
[15] = target: Fibroblast growth factor receptor 1 (Homo sapiens) (UniProt P11362); conditions: at 1 µM
[16] = target: Fibroblast growth factor receptor 2 (Homo sapiens) (UniProt P21802); conditions: at 0.1 µM
Chain of Fibroblast growth factor receptor 2 (Homo sapiens) (P21802 22-821 limits assumed): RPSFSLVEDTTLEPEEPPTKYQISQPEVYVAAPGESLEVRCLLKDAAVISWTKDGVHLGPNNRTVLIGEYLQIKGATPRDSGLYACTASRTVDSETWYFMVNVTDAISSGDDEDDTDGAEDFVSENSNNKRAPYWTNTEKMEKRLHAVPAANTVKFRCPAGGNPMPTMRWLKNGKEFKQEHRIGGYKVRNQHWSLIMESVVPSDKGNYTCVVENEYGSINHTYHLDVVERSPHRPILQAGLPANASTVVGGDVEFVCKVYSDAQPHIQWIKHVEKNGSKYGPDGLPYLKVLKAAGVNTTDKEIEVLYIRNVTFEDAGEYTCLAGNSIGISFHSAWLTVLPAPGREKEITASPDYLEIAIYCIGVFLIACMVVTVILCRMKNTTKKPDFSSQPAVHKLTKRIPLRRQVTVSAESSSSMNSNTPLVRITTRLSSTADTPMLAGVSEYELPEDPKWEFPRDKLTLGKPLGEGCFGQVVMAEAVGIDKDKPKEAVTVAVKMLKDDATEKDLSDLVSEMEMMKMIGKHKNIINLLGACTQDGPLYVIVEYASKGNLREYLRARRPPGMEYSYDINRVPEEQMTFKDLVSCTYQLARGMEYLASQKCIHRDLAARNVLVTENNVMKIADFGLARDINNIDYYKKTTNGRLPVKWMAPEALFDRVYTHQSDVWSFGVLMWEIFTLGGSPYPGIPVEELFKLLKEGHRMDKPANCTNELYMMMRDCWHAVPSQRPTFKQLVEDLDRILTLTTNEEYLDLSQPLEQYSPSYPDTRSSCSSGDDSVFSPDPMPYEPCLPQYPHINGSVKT

[17] = target: Fibroblast growth factor receptor 2 (Homo sapiens) (UniProt P21802); conditions: at 1 µM
[18] = target: Fibroblast growth factor receptor 3 (Homo sapiens) (UniProt P22607); conditions: at 0.1 µM
[19] = target: Fibroblast growth factor receptor 3 (Homo sapiens) (UniProt P22607); conditions: at 1 µM
[20] = target: Fibroblast growth factor receptor 4 (Homo sapiens) (UniProt P22455); conditions: at 0.1 µM;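 further: values are mean percent inhibition of FGFR4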

For `CN(C)c1ccc2c(c1)/C(=C/Nc1ccc(S(N)(=O)=O)cc1)C(=O)N2`, the inhibition [1] was 5.77%, the inhibition [2] was 4.11% and the inhibition [3] was 1.83%. For the same compound, the inhibition [4] was 2.11%, the inhibition [5] was 3.08% and the inhibition [6] was 0.32%. The inhibition [7] was 3.44%, the inhibition [8] was 4.88% and the inhibition [9] was 7.65%. The inhibition [10] was 2.36%, the inhibition [11] was 8.18% and the inhibition [12] was 0.6%. It also gave an inhibition [13] of 0.4%, an inhibition [14] of 3.54% and an inhibition [15] of 15.3%. For the same compound, the inhibition [16] was 5.56%, the inhibition [17] was 31.6% and the inhibition [18] was 7.1%. For the same compound, the inhibition [19] was 29.6% and the inhibition [20] was 1.99%.
Compound `C[C@@H](Oc1cc(-n2cnc3ccc(OC4CCN(C)CC4)cc32)sc1C(N)=O)c1ccccc1Cl` has an inhibition [1] of 7.99%, an inhibition [2] of -1.42% and an inhibition [3] of -0.38%. It also gave an inhibition [4] of -3.06%, an inhibition [5] of -1.28% and an inhibition [6] of 2.36%. It also gave an inhibition [7] of 2.65%, an inhibition [8] of 1.1% and an inhibition [9] of 6.83%. The inhibition [10] was 3.05%, the inhibition [11] was 3.96% and the inhibition [12] was 2.48%. The inhibition [13] was 3.52%, the inhibition [14] was 2.78% and the inhibition [15] was 9.26%. For the same compound, the inhibition [16] was 4.51%, the inhibition [17] was 8.58% and the inhibition [18] was 4.86%. The inhibition [19] was 9.86% and the inhibition [20] was -0.28%.
With `CCC(=O)Nc1ccc(C)c(-c2ccc(C(=O)NCC3CC3)cc2)c1` the inhibition [1] was 7.83%, the inhibition [2] was 2.63% and the inhibition [3] was 4.65%. The inhibition [4] was 0.55%, the inhibition [5] was 1.51% and the inhibition [6] was 2.99%. It also gave an inhibition [7] of 3.96%, an inhibition [8] of 9.79% and an inhibition [9] of 13.9%. The inhibition [10] was -0.76%, the inhibition [11] was 1.35% and the inhibition [12] was 3.63%. For the same compound, the inhibition [13] was 2.61%, the inhibition [14] was 2.39% and the inhibition [15] was 4.4%. The inhibition [16] was 3.64%, the inhibition [17] was 5.39% and the inhibition [18] was 2.42%. The inhibition [19] was 2.89% and the inhibition [20] was 2.19%.
In the case of `Cc1ccc(C(=O)NC2CCC2)cc1-c1ccc(C(=O)NCC2CC2)cc1`, the inhibition [1] is reported as 2.05%, the inhibition [2] is reported as 3.94% and the inhibition [3] is reported as 1.11%. For the same compound, the inhibition [4] was 1.02%, the inhibition [5] was 3.17% and the inhibition [6] was 3.5%. For the same compound, the inhibition [7] was 8.52%, the inhibition [8] was 16.7% and the inhibition [9] was 17.7%. For the same compound, the inhibition [10] was 4.2%, the inhibition [11] was 2.82% and the inhibition [12] was 2.48%. It also gave an inhibition [13] of 1.75%, an inhibition [14] of 5.21% and an inhibition [15] of 0.27%. The inhibition [16] was 2.36%, the inhibition [17] was 3.31% and the inhibition [18] was 3.29%. For the same compound, the inhibition [19] was 3.04% and the inhibition [20] was 0.25%.
`Fc1ccc(-c2ncn(C3CCNCC3)c2-c2ccnc(Oc3ccc4c(c3)OCO4)n2)cc1` showed an inhibition [1] of 16.5%, an inhibition [2] of 5.97% and an inhibition [3] of 3.71%. For the same compound, the inhibition [4] was 1.53%, the inhibition [5] was 3.9% and the inhibition [6] was -0.35%. It also gave an inhibition [7] of 12%, an inhibition [8] of 10.6% and an inhibition [9] of 19.3%. It also gave an inhibition [10] of 6.11%, an inhibition [11] of 10.4% and an inhibition [12] of 4.19%. It also gave an inhibition [13] of 3.36%, an inhibition [14] of 3.51% and an inhibition [15] of 11.8%. The inhibition [16] was 6.16%, the inhibition [17] was 12% and the inhibition [18] was 6.95%. It also gave an inhibition [19] of 9.41%.
Compound `Fc1ccc(-c2ncn(C3CCNCC3)c2-c2ccnc(Oc3ccc(F)c(F)c3)n2)cc1` has an inhibition [1] of 8.76%, an inhibition [2] of -0.46% and an inhibition [3] of 1.58%. It also gave an inhibition [4] of -4.11%, an inhibition [5] of 0.57% and an inhibition [6] of 3.82%. The inhibition [7] was 3.63%, the inhibition [8] was 1.82% and the inhibition [9] was 5.03%. It also gave an inhibition [10] of 1.43%, an inhibition [11] of 3.96% and an inhibition [12] of 2.73%. It also gave an inhibition [13] of 2.2%, an inhibition [14] of -3.39% and an inhibition [15] of 0.21%. It also gave an inhibition [16] of 0.37%, an inhibition [17] of 2.12% and an inhibition [18] of 0.74%. For the same compound, the inhibition [19] was 2.67% and the inhibition [20] was -2.57%.
Compound `c1ccc(Oc2ccc(Nc3ncc(-c4ccccc4)o3)cc2)cc1` has an inhibition [1] of 9.65%, an inhibition [2] of 2.67% and an inhibition [3] of 0.66%. It also gave an inhibition [4] of 2.42%, an inhibition [5] of 0.76% and an inhibition [6] of -0.01%. It also gave an inhibition [7] of 1.41%, an inhibition [8] of 4.29% and an inhibition [9] of 5.09%. For the same compound, the inhibition [10] was 2.19%, the inhibition [11] was 1.64% and the inhibition [12] was 0.55%. The inhibition [13] was 0.4%, the inhibition [14] was -1.76% and the inhibition [15] was 2.11%. The inhibition [16] was 1.12%, the inhibition [17] was 3.49% and the inhibition [18] was 4.41%. For the same compound, the inhibition [19] was 4.9% and the inhibition [20] was 2.77%.

From ChEMBL document CHEMBL1961873, “Compounds: GSK PKIS; Assays: Nanosyn kinase panel” (2012)
